In the library only some 2.4% were active in any assay of this set; here they are far more common.
CRFR2-BP antag – blocks CRF-induced signaling of the CRF-BP/CRF-R2 complex; hit rate 0.59% among 350,000; HEK293 CRF-R2/CRF-BP, CRF-induced calcium fluorescence; inhibition, % at 11.8 µM;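 active = inhibition of the ligand-induced calcium signal above about 50% at the single tested concentration, limit read from the data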
cardiac RTF act – increases calcium sensitivity of human cardiac regulated thin filaments | IANBD-labeled TnC RTF fluorescence at EC20 calcium; 0% EC20 calcium, 100% full calcium | AID 493008 | activation, % at 7.2 µM | hit rate 0.24% among 340,000 | P19429+P45379;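 active = activation above the mean over all tested compounds plus 3 SD, cut at about 30% in these data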;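 note: rise in fluorescence read as greater calcium sensitivity of cardiac thin filaments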
Cardiac RTF inh – cardiac RTF calcium desensitization. P19429+P45379. IANBD-labeled cardiac RTF, Ca2+ fluorescence. inhibition, % at 7.15 µM. hit rate 0.12% among 340,000;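 active = inhibition above the mean inhibition of all tested compounds plus 3 SD, cut at about 17% in these data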;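 note: assay run at fixed EC70 calcium of 1.6 mM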
TMEM16A inh – blocks the mouse calcium-activated chloride channel TMEM16A; Q8BHY3; HEK293 TMEM16A/YFP iodide influx fluorescence, ionomycin; normalized B-score (activity score, 25-100; higher = stronger inhibition) at 10 µM; hit rate 1.2% among 310,000; AID 588511;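 active = ratio plate-corrected score three or more library SD toward inhibition, starting fluorescence score within five deviations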;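 note: score derived from kinetic fluorescence span divided by baseline fluorescence per well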
Target sequence (Q8BHY3 whole entry, looked up): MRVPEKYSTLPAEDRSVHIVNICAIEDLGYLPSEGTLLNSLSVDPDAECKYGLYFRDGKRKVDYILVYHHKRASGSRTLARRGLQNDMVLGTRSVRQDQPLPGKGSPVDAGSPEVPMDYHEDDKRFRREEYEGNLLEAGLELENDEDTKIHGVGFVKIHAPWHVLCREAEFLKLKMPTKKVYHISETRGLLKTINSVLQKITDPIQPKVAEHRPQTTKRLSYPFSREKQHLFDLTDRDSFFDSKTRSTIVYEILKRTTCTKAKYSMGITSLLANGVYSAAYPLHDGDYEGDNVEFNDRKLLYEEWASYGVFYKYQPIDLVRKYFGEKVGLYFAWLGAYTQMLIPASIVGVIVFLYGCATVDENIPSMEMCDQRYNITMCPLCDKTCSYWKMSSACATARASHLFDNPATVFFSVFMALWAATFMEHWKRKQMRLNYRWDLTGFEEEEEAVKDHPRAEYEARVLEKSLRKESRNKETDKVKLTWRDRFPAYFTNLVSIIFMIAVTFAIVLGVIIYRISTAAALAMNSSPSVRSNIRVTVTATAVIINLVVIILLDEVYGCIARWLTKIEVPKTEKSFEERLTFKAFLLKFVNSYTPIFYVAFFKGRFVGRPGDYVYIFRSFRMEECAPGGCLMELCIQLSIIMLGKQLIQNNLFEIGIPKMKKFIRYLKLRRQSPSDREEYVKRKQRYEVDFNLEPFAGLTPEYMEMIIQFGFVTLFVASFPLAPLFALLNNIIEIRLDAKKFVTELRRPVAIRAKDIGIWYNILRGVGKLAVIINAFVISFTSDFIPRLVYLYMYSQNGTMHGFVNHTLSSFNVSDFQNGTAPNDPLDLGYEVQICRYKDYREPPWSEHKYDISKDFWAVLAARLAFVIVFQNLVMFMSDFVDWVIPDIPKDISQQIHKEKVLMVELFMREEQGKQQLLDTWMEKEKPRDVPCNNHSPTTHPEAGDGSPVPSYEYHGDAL
TMEM16A act – activators or potentiators of mouse TMEM16A chloride channel | Q8BHY3 | HEK293 TMEM16A/YFP-H148Q/I152L, iodide quench fluorescence; active compounds read low | B-score at 10 µM | hit rate 0.3% among 340,000 | AID 623877;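 active = fluorescence-ratio B-score plate-corrected deviation score at least 3 library SD below zero, with starting fluorescence score within 5 deviations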;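 note: channel opened by trigger with iodide after compound preincubation; score built on the fluorescence ratio of max minus min over baseline; more negative score means more quench and so TMEM16A activation or potentiation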
CRFBP-R2 agonist – CRF-BP/CRF-R2 complex agonism; HEK293 CRF-R2/CRF-BP, calcium dye fluorescence (FLIPR); percent of saturating CRF peptide response; hit rate 0.46% among 350,000; activation, % at 13.2 µM; AID 588473;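 active = activation of at least 50%, plus an integration ratio under a set limit after plate pattern correction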
Of the large screens only hits and unclear results are named; the others gave an inactive call.

CCCCCCCC[n+]1cccc2c3ccccc3ccc21	TMEM16A inh 100
CC1C/C(=N\NC(=O)c2ccc([N+](=O)[O-])cc2)CC(C)(C)C1 (stereo not drawn)	CRFR2-BP antag 72
COc1ccc(NC(=O)CSc2nc3nc(-c4cccs4)cc(C(F)(F)F)c3c(=O)[nH]2)c(OC)c1	none
Fc1ccccc1NC(=S)NNc1ncc(C(F)(F)F)cc1Cl	TMEM16A inh 100
Oc1c(C=Nc2ccccc2Cl)[nH]c2ccccc12	TMEM16A act -8.7
Cc1ccc2c(c1)N(CC(=O)N1CCCCCC1)C(=O)C(C)O2 (stereo not drawn)	none
COc1cc(C=Nc2c(C)cc(C)cc2C)ccc1OC(C)=O	CRFR2-BP antag 51
Cc1ccc(S(=O)(=O)/N=C(/Nc2ccc([N+](=O)[O-])cc2[N+](=O)[O-])c2ccccc2)cc1	CRFR2-BP antag 67 (no result: TMEM16A inh)
COc1ccc(Cl)cc1Nc1nc(Cl)nc(NCCO)n1	none (no result: cardiac RTF act, Cardiac RTF inh, TMEM16A inh, TMEM16A act)
CCOc1ccc2nc(/N=C/c3nc(-c4ccc(Br)cc4)oc3O)sc2c1	CRFBP-R2 agonist 147
O=C(c1ccccc1)c1nn(-c2ccc(Cl)cc2)cc1C(=O)c1cc2ccccc2oc1=O	CRFR2-BP antag 101
COC(=O)Cn1c(C)c(/C=C/c2cc[n+](C)cc2)c2ccccc21	cardiac RTF act 64
Cc1ccc(-n2nc(C)c(Sc3ccccc3[N+](=O)[O-])c2N)cc1	CRFR2-BP antag 52
C/C(CS(=O)(=O)c1ccc(Cl)c(Cl)c1)=N/NC(N)=S	TMEM16A act -8.5
CCOc1cc(CNCc2ccncc2)cc(Br)c1OCc1ccccc1F	TMEM16A inh 25
Cc1n[nH]c(C)c1Sc1ccccc1[N+](=O)[O-]	none
CC(=O)N(/N=C/c1cccc(C)c1)c1nc(-c2ccc(Br)cc2)cs1	none
CC(=O)N(c1ccc(C)cc1)S(=O)(=O)c1ccc(Cl)cc1	none
CC1(C)CC(=O)C2=C(C1)Nc1ccccc1S2	none
CCN(CC)S(=O)(=O)c1ccc(NC(=O)c2ccccc2N(C)S(C)(=O)=O)cc1	none
COc1ccc(OCCn2cnc3ccccc32)cc1	none
COC(=O)C1C2C=CC3(CN(Cc4cccs4)C(=O)C13)O2 (stereo not drawn)	none
COc1cc(C(=O)NCc2nnc(SCC(=O)N3CCCc4ccccc43)o2)cc(OC)c1OC	none
CC1CC(C)CN(C(=O)COC(=O)CNC(=O)C23CC4CC(CC(C4)C2)C3)C1 (stereo not drawn)	none
Cc1ccc(NS(=O)(=O)c2ccc(C(=O)N3CCN(c4ncccn4)CC3)cc2)cc1	TMEM16A inh 25
COc1ccccc1-c1c(NC(=O)C(C)C)n(C)c2ccccc2c1=O	CRFR2-BP antag 106
CCOC(=O)/C=C1/SCC(=O)N1CC(=O)c1ccc[nH]1	none (no result: TMEM16A inh)
CCOC(=O)c1[nH]c(C)c(C(=O)OCC)c1C	none
COc1ccc(C2=C/C(=C/c3cccnc3)C(=O)O2)cc1OC	CRFBP-R2 agonist 144
COc1ccc(C2=NO[C@@](CC(=O)O)(C(=O)Nc3ccc4c(c3)OCCO4)C2)cc1	none
O=C(Nc1ccccn1)C(F)(F)C(F)(F)C(F)(F)C(F)(F)C(=O)Nc1ccccn1	none
CCOC(=O)C(Sc1n[nH]c(N)n1)c1ccccc1 (stereo not drawn)	TMEM16A inh 25
O=C(Nc1cccc2c1[nH]c1ccccc12)C(F)(F)F	TMEM16A inh 25
CCN(CC)S(=O)(=O)c1ccc(C(=O)Nc2ccc(OCC(=O)N3CCOCC3)cc2)cc1	TMEM16A act -12
c1ccc(-c2ncc(CSc3nncn3-c3ccccc3)s2)cc1	none
COc1ccc(-c2csc(NC(=O)CSc3n[nH]c(N)n3)n2)cc1	none
CC1(C2CC2)NC(=O)N(CC(=O)Nc2ccccc2F)C1=O (stereo not drawn)	CRFR2-BP antag 54 (no result: TMEM16A inh)
O=c1[nH][nH]c(C(F)(F)F)c1C=Nc1ccccc1Cl	none
C=CCSC1=C(C#N)C2(CCCCC2)C(C#N)C(=O)N1 (stereo not drawn)	none
CCOC(=O)Nc1nnc(CCc2ccccc2)s1	none
COc1ccc(Nc2nc(Cl)nc(NCc3ccco3)n2)c(OC)c1	CRFR2-BP antag 56
CN(C)c1ccc(/C=C2\SC(=S)N(Nc3ncc(C(F)(F)F)cc3Cl)C2=O)cc1	cardiac RTF act 147, CRFBP-R2 agonist 159
Cc1cccc(NC(=O)N2CCN(Cc3ccc(Cl)cc3)CC2)c1	none
Cn1ncc(Cl)c1C(=O)NCC1CCCO1 (stereo not drawn)	none
CCC(=O)NC(Nc1sc2c(c1C(=O)OC)CCN(C)C2)(C(F)(F)F)C(F)(F)F	none
COc1ccccc1C(=O)N/C(=C\c1cn(S(=O)(=O)N(C)C)c2ccccc12)C(=O)NCCN1CCOCC1	none
Cc1cc(NC(=O)Cc2ccccc2)c2ccccc2n1	TMEM16A inh 25
O=C(CN(c1ccc(F)cc1)S(=O)(=O)c1ccc2c(c1)OCCO2)NCc1ccccn1	none
CCCN1CCC(NC(=O)CC2C(=O)NCCN2Cc2cccc(OC)c2)CC1 (stereo not drawn)	none
O=C(O)c1ccc(N=Nc2c(O)[nH]c3cc(Cl)ccc23)cc1	none
C(=Cc1cnc2ccccc2n1)c1ccc2c(c1)OCO2	CRFBP-R2 agonist 99.5 (no result: cardiac RTF act, Cardiac RTF inh, TMEM16A inh, TMEM16A act)
CCC(C)[C@@H](CN)NCC1(c2ccccc2)CC1 (stereo partly drawn)	none (no result: TMEM16A inh)
CC12CCC(C(=O)N(c3ccccn3)c3ccccn3)(OC1=O)C2(C)C (stereo not drawn)	none
COC(=O)c1c(=O)n(O)c2ccc(OC)cc2[n+]1[O-]	cardiac RTF act 44
CCOC(=O)c1cnc2c(C)c(C)ccc2c1Nc1ccc(S(=O)(=O)Nc2ncccn2)cc1	none
COc1cccc(NC(=S)NC(Cc2ccccc2)c2ccccc2)c1 (stereo not drawn)	CRFR2-BP antag 84 (no result: cardiac RTF act, Cardiac RTF inh, TMEM16A inh, TMEM16A act)
O=S1(=O)N(Cc2ccccc2F)CCCN1Cc1c(F)cccc1Cl	none
COc1ccccc1N1CCN(C2CCCN(C(=O)c3ccsc3)C2)CC1 (stereo not drawn)	none
Cc1ccc(CN2CC(=O)N3[C@H]4c5cc(C)ccc5OC[C@@H]4[C@H](c4ccccc4)[C@]3(C)C2=O)cc1	none (no result: TMEM16A inh)
Nc1nnc(Cc2cccc(Br)c2)s1	none
O=C(O)c1ccccc1SC1CC(=O)N(c2ccc3c(c2)OCO3)C1=O (stereo not drawn)	none
COc1ccc(Cl)cc1NC(=O)CN(C)C(=O)c1cc2ccccc2cc1O	none
Cc1ccc(NC(=O)O/N=C/c2ccc(Br)cc2)cc1	none

Source: PubChem
